Assay outcomes: PubChem BioAssay, National Center for Advancing Translational Sciences (NCATS)
Compounds with a hit are over-represented: about 12% of the library has one in this group of screens.
G9a block: G9a (human) methyltransferase inhibition; Potency, µM (titrated, usually from 102 µM), inactives show at the top dose activity, negative = inhibition, hits mostly inhibitors; AID 504332; hit rate 8.8% among 350,000; Q96KQ7; G9a H3K9 monomethylation, AlphaScreen, 2 h; further: on the % scale 0 is the no-effect control and ±100 the full control effect; nearly all actives have a fitted effect of over 75% in size
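Using a bead-based AlphaScreen, monomethylated H3K9 product from 2 h room-temperature reactions (G9a 20 nM, peptide 500 nM, SAM 20 uM) was detected with 0.5 ug/mL rabbit anti-H3K9me1 antibody.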
JMJD2A Tudor: blocks the human JMJD2A Tudor domain; O75164; AlphaScreen JMJD2A-Tudor / H3K4me3 peptide binding; hit rate 4.4% among 390,000; Potency, µM (highest dose often 114 µM), for inactives: top-dose activity change, negative = inhibition, most hits filed as inhibitors; further: on the % scale 0 is the no-effect control and ±100 the full control effect; nearly all actives have a fitted effect of over 50% in size
BAZ2B inh: inhibitors of human BAZ2B bromodomain; Q9UIF8; AlphaScreen BAZ2B-H3K14Ac peptide displacement; Potency, µM (series often up to 114 µM), for inactives: at the top dose activity change, negative = inhibition, usual class: inhibitors; hit rate 4.4% among 360,000; AID 504333; further: on the % scale 0 is the no-effect control and ±100 the full control effect; nearly all actives have a fitted effect of over 60% in size
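Multi-concentration screen (max 110 uM) measuring displacement of acetylated histone H3 peptide from BAZ2B by AlphaScreen, using 50 nM protein, 50 nM peptide and 10 ug/mL streptavidin donor plus Ni-chelate acceptor beads.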
HP1b chromo inh: HP1-beta chromodomain-methylated histone interaction inhibition; AlphaScreen HP1-beta / biotin-H3K9me3 peptide binding; Potency, µM (series often up to 114 µM), without a hit: at the top dose activity change, negative = inhibition, hits mostly inhibitors; hit rate 0.56% among 390,000; further: nearly all actives have a fitted effect of over 70% in size
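AlphaScreen: HP1-beta (50 nM) preformed 30 min with biotin-H3(1-18)K9me3 peptide (50 nM) in PBS pH 7.4, 0.01% Tween-20. Compound added for 30 min at RT, then streptavidin donor/nickel chelate acceptor beads (10 ug/mL) for 30 min.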
Sfp inh: inhibitors of Bacillus subtilis Sfp phosphopantetheinyl transferase; Biochemical Sfp PPTase activity, qHTS; Potency, µM, inactives show largest response in the series, negative = inhibition, most hits filed as inhibitors; hit rate 3.5% among 310,000;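 further: the enzyme is Sfp with the accession as filed and its product quenches rhodamine fluorescence; 0% = enzyme reaction without inhibitor and -100% = no enzyme wells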
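Reaction rates are the 30-min fluorescence difference (ex 525, em 598 nm) in wells containing 15 nM Sfp, 5 uM rhodamine-CoA and 12.5 uM BHQ-2-YbbR at pH 7.6 with 10 mM MgCl2.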
An asterisk follows results filed as active; u = inconclusive; x = no result given; ! = not confirmed by another sample; [ ] = another dose, or the depositor's remark. The call rests on the fitted dose curve; in most records, active means well fitted curve in the direction sought with a large enough effect; inconclusive means small, poorly fitted or top-dose-only effect, or another doubt; inactive means no such curve, though single readings can be large; an effect the other way counts as inactive or inconclusive. Potency means the concentration at half of the fitted maximal effect.

SMILES	G9a block	JMJD2A Tudor	BAZ2B inh	HP1b chromo inh	Sfp inh
COc1ccc(C2CC(=O)c3cc(-c4nc(-c5cccc([N+](=O)[O-])c5)cs4)c(=O)n(-c4ccccc4N)c3C2)cc1 (stereo not given)	-30%[59 µM]	-22%	-4%	15%	x
Cc1ccc(C(=O)Oc2cc(-c3ccc4c(c3)OCO4)cc(=O)c3c(C)oc(C)c23)cc1	u	u	u	8%	x
COc1ccccc1CCn1c(=O)c(-c2ccccc2)nc2cncnc21	-7%[12.7 µM]	x	x	x	2%
Fc1ccccc1C1c2cccn2CCN1C(=S)Nc1cccc(Br)c1 (stereo not given)	u	-1%	u	20%	-15%
O=C(Cc1ccc(Cl)cc1)NNC(=O)c1cnccn1	u	50µM*	6%	9%	8%
O=C(Oc1ccccc1F)c1nc(SCc2ccc(F)cc2)ncc1Cl	23%[59 µM]	9%	20%	45%	x
Clc1ccccc1-c1nccc(NCc2cccs2)n1	9%[0.501 µM]	x	x	x	7%
CCOC(=O)N1CCN(C(=S)NC(=O)c2ccc(F)c(F)c2)CC1	45µM*	-9%	-24%	37%	3%
COc1cc(-c2csc(NC3CCCCC3)n2)cc(OC)c1OC	25µM*	u	u	-14%	-11%
C=CCN1C(=O)/C(=c2\sc3nc(=O)c(Cc4ccccc4)nn3c2=O)c2ccccc21	x	56µM*	u	u	13µM*
C=CCNCCCCOc1ccc(Br)cc1C	2.5µM*	2.5µM*	79µM*	u	u
Cc1ccc(NC(=O)CCS(=O)(=O)c2ccc3c(c2)NC(=O)C(C)S3)nc1 (stereo not given)	x	13%	-5%	44%	15%
COC(=O)c1cc2n3ccccc3c(C)c(-c3ccccc3)c-2c1C(=O)OC	45µM*	u	45µM*	u	-1%
Cc1cccc2c1c1ccc3c(c1n2C)C(=O)C=CC3=O	2µM*	25µM*	5µM*	6.3µM*	3.5µM*
COCCNC(=S)N/N=C(\C)c1ccc(O)cc1	56%[59 µM]	-5%	-13%	37%	-4%
O=C(CSc1nnc(-c2cnccn2)n1Cc1ccco1)c1ccccc1	45µM*	-4%	-29%	41%	-12%
CCCc1ccc(/C=C2\C(=O)c3ccccc3C(O)=C2C(=O)OCC)cc1	5.6µM*	x	20µM*	x	2.8µM*
CN(C)CCCOC(=O)c1ccc(Br)cc1	45µM*	8%	10%	43%	3%
COc1ccc2c(c1)C(=O)[C@@H](OC(=O)NC1CCCC1)[C@H](c1ccc(OC)c(Br)c1)O2	x	x	x	x	-5%
O=C(CSc1nc2ccc([N+](=O)[O-])cc2[nH]1)NC1CCCCC1	9%[59 µM]	-21%	-6%	27%	17%
N[C@H](C(=O)N[C@@H]1C(=O)N2C(C(=O)O)=C(Cl)CS[C@@H]12)c1ccccc1	8.9µM*!	x	x	x	35µM*!
O=c1[nH]cc(S(=O)(=O)Nc2ccc3c(c2)OCO3)c(=O)[nH]1	50µM*	-27%	-9%	29%	x
CCn1c(SCC(=O)c2ccc(Br)cc2)nnc1C(C)NC(=O)Cc1ccc(OC)cc1 (stereo not given)	7%	-1%	5%	1%	2%
COc1ccc2[nH]cc(CCNc3cc(-c4cccnc4)ncn3)c2c1	8%[0.501 µM]	x	x	x	u
CCCCC(=O)c1ccc(O)cc1	u	-11%	-4%	30%	14%
SMILES	G9a block	JMJD2A Tudor	BAZ2B inh	HP1b chromo inh	Sfp inh
CC(=O)C1C(=O)c2c(cccc2[N+](=O)[O-])C1=Nc1ccc(S(N)(=O)=O)cc1 (stereo not given)	40µM*	u	u	7%	u
Cc1ccc(O)c(-c2cc3ccccc3[nH]2)c1	u	u	45µM*	u	-10%
CCC(C)N(C(=O)Cn1c(Cl)nc2c1c(=O)n(C)c(=O)n2C)C1CCS(=O)(=O)C1 (stereo not given)	x	-14%	-5%	15%	8%
CCOC(=O)c1sc2nc(CSc3ccccc3)nc(N3CCCN(C)CC3)c2c1C	45µM*	14µM*	50µM*	u	50µM*
Nc1ccc(CCS(N)(=O)=O)cc1	0%[59 µM]	-4%	-3%	27%	0%
Cc1cccc(C)c1NC(=O)C(=O)NCC(c1ccc2c(c1)OCO2)N1CCOCC1 (stereo not given)	14%[59 µM]	-9%	5%	18%[57 µM]	x
S=c1[nH]nc(C2CCCCC2)n1/N=C/c1ccncc1	u	5µM*	-15%	-15%	40µM*
Cc1ccc(S(=O)(=O)N(C)/N=C/C=C/c2ccccc2)cc1	35µM*	-26%	-4%	20%	2%
COc1cccc(-c2nccc(NCc3cccs3)n2)c1	-2%[0.501 µM]	x	x	x	79µM*
Cn1c(C(=O)N2CCc3ccccc3C2)cc2oc3ccccc3c21	u	79µM*	u	u	-13%
COc1ccc(N2COC3c4cccc5cccc(c45)C32)cc1 (stereo not given)	u	63µM*	45µM*	-38%	-14%
Cc1cc(C)c2cc3c(N)c(C(=O)N4CCc5ccccc5C4)sc3nc2c1	10µM*	-16%	3%	15%	-16%
COc1cc(N2N=C(c3ccccc3)CC2c2ccccc2)c(C=O)cc1C=O (stereo not given)	-127%	32%	36%	89%	11%
CCN(CC)S(=O)(=O)c1ccc2c(c1)c(=O)c(C(=O)N(C)Cc1ccccc1)cn2C	-2%[59 µM]	-17%	x	2%	x
COC(=O)C(C#N)c1nc2ccccc2nc1N1CCCC1 (stereo not given)	-39%[12.7 µM]	-29%	u	0%	-7%
O=C(c1cnccn1)N1CCC[C@@]2(CCN(Cc3nccs3)C2)C1	1%[12.7 µM]	x	x	x	-27%
O=C(COc1ccccc1)Nc1ccccc1F	-4%[0.501 µM]	1%	1%	71%	-1%
O=C1Nc2ccccc2O/C1=C\c1ccccc1Br	7%	-10%	0%	15%	21%
COc1ccc2c(=O)c3c(=O)n(Cc4ccco4)c(-c4ccc(C)cc4)nc3oc2c1	u	89µM*	u	9%	25µM*
O=C(NCCCn1ccnc1)C(=O)Nc1ccccc1	-8%	79µM*	-27%	u	10%
CCCc1cc(=O)oc2c(CNc3ccc(OCC)cc3)c(O)ccc12	40µM*	u	u	5%	-2%
CC(=O)OCC(NC(=O)C(CCCCNC(=O)OCc1ccccc1)NC(=O)OC(C)(C)C)C1OC(n2cc(F)c(=O)[nH]c2=O)C(OC(C)=O)C1OC(C)=O (stereo not given)	x	-9%	x	46%	21%
CCCC1(C(=O)OC)C=C2C(=C(C)C(=O)C2C)CN1 (stereo not given)	x	x	x	x	-16%
CC(=O)NS(=O)(=O)c1ccc(NC(=O)CCC(=O)Oc2ccc(C)cc2)cc1	-11%	8%	4%	33%	16%
COC(CNC(=O)c1ccc(Cn2c(=S)[nH]c3cc4c(cc3c2=O)OCO4)cc1)OC	u	22µM*	u	26%	15%
COc1ccc(N=c2sc3ccccc3n2C)cc1	5%[59 µM]	14%	2%	49%	-11%
